Compounds with a hit are over-represented: about 12% of the library has one in this group of screens.
AmpC inh no detg: inhibitors of E. coli AmpC beta-lactamase without detergent | P00811 | AID 485341 | AmpC nitrocefin hydrolysis, absorbance 480 nm, 0.0001% Triton | Potency, µM (highest dose often 57.1 µM), without a hit: at the highest dose activity change, negative = inhibition, actives largely listed as inhibitors | 0.52% of 330,000 active;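 also: plate controls were no compound for no effect and no enzyme for full effect; nearly all actives have a fitted effect of over 20% in size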
Target sequence (P00811 whole entry, looked up): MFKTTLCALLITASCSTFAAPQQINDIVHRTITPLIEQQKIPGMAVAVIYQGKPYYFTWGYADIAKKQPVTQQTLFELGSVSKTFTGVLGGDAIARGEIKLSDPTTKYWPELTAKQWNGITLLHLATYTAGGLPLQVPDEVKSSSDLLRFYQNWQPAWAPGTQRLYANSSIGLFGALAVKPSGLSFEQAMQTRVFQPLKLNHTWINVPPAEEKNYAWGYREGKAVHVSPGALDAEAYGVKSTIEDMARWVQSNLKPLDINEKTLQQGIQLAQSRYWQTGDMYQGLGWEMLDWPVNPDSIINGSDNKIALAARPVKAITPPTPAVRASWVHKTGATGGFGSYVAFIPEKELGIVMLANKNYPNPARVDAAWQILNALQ
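20 mM phosphate pH 7.0 + 0.01% (detergent screen) or 0.0001% Triton X-100; 5.3 nM AmpC reagent; cpd preinc 15 min RT; nitrocefin (800 uM stock) to start; A480 q20 s × 4 min; Activity was normalised to no-enzyme and no-compound control wells.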
AmpC detergent: inhibitors of E. coli AmpC beta-lactamase with detergent | AmpC hydrolysis of nitrocefin, absorbance 480 nm, 0.01% Triton | 0.041% of 370,000 active | Potency, µM (titrated, usually from 114 µM), without a hit: at the highest dose activity change, negative = inhibition, most hits filed as inhibitors;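 also: 0% = no-compound wells and -100% = no-enzyme wells; nearly all actives have a fitted effect of over 25% in size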
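20 mM phosphate pH 7.0 + 0.01% (detergent screen) or 0.0001% Triton X-100; 5.3 nM AmpC reagent; cpd preinc 15 min RT; nitrocefin (800 uM stock) to start; A480 q20 s × 4 min; Activity was normalised to no-enzyme and no-compound control wells.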
Sm TGR block: inhibitors of Schistosoma mansoni thioredoxin glutathione reductase; Q962Y6; purified TGR, DTNB reduction, TNB absorbance 405 nm; Potency, µM (top dose mostly 114 µM), inactives show at the top dose activity change, negative = inhibition, hits mostly inhibitors; 3% of 360,000 active; AID 485364; also: % is scaled to controls: 0 for no effect and ±100 for the full control effect; nearly all actives have a fitted effect of over 60% in size
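Kinetic colorimetric format: TGR-catalysed, NADPH-driven DTNB reduction monitored via TNB absorbance. Enzyme dispensed at 20 nM; compound exposure 15 min at room temperature before reaction start.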
SARS PLpro yeast: inhibitors of SARS-CoV papain-like protease in yeast; AID 485353; Potency, µM (doses to about 32.9 µM), for the others: at the highest dose activity, positive = growth rescue, hits mostly activators; 0.19% of 330,000 active; S. cerevisiae expressing SARS-CoV PLpro, growth rescue; calls by dose curve; also: 0% is about no effect; nearly all actives have a fitted effect of over 55% in size
Pf growth 48h: inhibits P. falciparum growth in the first generation, 48 h; 5.9% of 310,000 active; AID 504832; Potency, µM (doses to about 28.7 µM), without a hit: at the top dose activity change, negative = inhibition, usual class: inhibitors; P. falciparum luciferase growth in erythrocytes, 48 h; also: % is scaled to controls: 0 for no effect and ±100 for the full control effect
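Compounds are pin-transferred into medium, infected erythrocytes (2% hematocrit, 0.1% parasitemia final) are added, and plates sit one parasite generation at 37 C in 5% CO2. Detection reagent is then added and luminescence measured.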
Pf growth 96h: inhibits malaria parasite growth, 96 h; 6.9% of 320,000 active; Potency, µM (titrated, usually from 28.7 µM), inactives show at the highest dose activity change, negative = inhibition, most hits filed as inhibitors; P. falciparum luciferase reporter growth, 96 h; also: % is scaled to controls: 0 for no effect and ±100 for the full control effect
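Two-generation exposure (96 h) targets delayed-death phenotype. Reporter parasites carrying integrated firefly luciferase, in red cells at 2% hematocrit and 0.05% parasitemia final, kept at 37 C, 5% CO2; luminescence loss indicates inhibition.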
An asterisk follows results filed as active; ? = inconclusive; nt = no result given; ! = a repeat was not active; [ ] = another dose, or the depositor's remark. Unless noted, calls follow the shape of the dose curve; as a rule, active = well fitted curve in the direction sought with a large enough effect; inconclusive = small, poorly fitted or top-dose-only effect, or another doubt; inactive = no such curve, though single readings can be large; an effect the other way counts as inactive or inconclusive. Potency is read from the fitted curve at half-maximal effect.

SMILES	AmpC inh no detg	AmpC detergent	Sm TGR block	SARS PLpro yeast	Pf growth 48h	Pf growth 96h
Cc1cc(C)cc(OCC(=O)Nc2cccc3cccnc23)c1	nt	19%	4%	nt	nt	nt
Cc1c(-c2ccco2)[n+](=O)c2c(n1[O-])CCC2	-11%	-3%	-4%	7%	18%	15µM*
CCN(CC)S(=O)(=O)c1cc(NC(=O)C(C)Nc2ccccc2N2CCOCC2)ccc1C (stereo unspecified)	142%	?	-1%	-1%	?	7.4µM*
CCn1cc(CN2CCc3c([nH]c4ccccc34)C2c2ccc(F)c(OC)c2)c(C)n1 (stereo unspecified)	122%	0%	-10%	-1%	12µM*	?
O=C(Nc1ccnc(=O)[nH]1)c1sc2ccccc2c1Cl	-14%	?	-6%	10%	54%	98%
OCCCNc1nc(-c2ccc(Cl)cc2)nnc1-c1ccccc1	-2%	-4%	1%	-2%	?	3.7µM*
Cc1coc(C)c1C(=O)CC1(O)C(=O)N(CCc2ccccc2)c2ccccc21 (stereo unspecified)	1%	-3%	14µM*	-3%	-20%	nt
CCOC(=O)c1cccc(NC(=O)CC2C(=O)N(c3ccc(C)cc3)C(=O)N2Cc2cccc(OC)c2)c1 (stereo unspecified)	nt	0%	-10%	nt	nt	nt
S=c1[nH]nc([C@@H]2C[C@H]2c2ccccc2)n1-c1ccccc1Cl	-19%	-10%	6%	1%	-8%	2%
CCCS(=O)(=O)c1c(S(=O)(=O)CCC)c2ccccn2c1C(=O)OC	-7%	2%	28µM*	-2%	2%	nt
CC(C)C(=O)Nc1ncc(Cc2cccc(Cl)c2)s1	-27%	1%	1%	12%	-14%	4%
O=C(CSc1nnc(CNC(=O)c2c(F)cccc2Cl)o1)Nc1cccc(F)c1	nt	-3%	-1%	nt	nt	nt
Cn1cc(C(c2ccccc2OCC(=O)O)c2cn(C)c3ccccc23)c2ccccc21	-19%	-13%	1%	1%	32%	5.2µM*
COc1ccc(OC)c(-c2cc(C3CCN(c4ncccc4[N+](=O)[O-])CC3)[nH]n2)c1	99%	2%	-2%	-17%	8.3µM*	9.3µM*
CCC(=O)NCC(c1cccs1)S(=O)(=O)c1ccc(C)cc1 (stereo unspecified)	-12%	-10%	89µM*	0%	20%	?
Cn1c2ccccc2c(=O)c2c(=O)n(C3CCCCCC3)c(C3CCCCC3)nc21	-23%	-5%	-3%	0%	8.3µM*	10µM*
Cc1cccc(NS(=O)(=O)c2cccc(C(=O)N3CCCC3)c2)c1	-17%	-4%	-5%	0%	0%	9%
COc1ccccc1C(C)Nc1ccc(S(=O)(=O)N2CCN(C)CC2)cc1[N+](=O)[O-] (stereo unspecified)	285%	2%	0%	-8%	12µM*	17µM*
Cc1nc2c(cnn2-c2ccccc2Cl)c(=O)n1-c1ccc(C(C)C)cc1	43%	1%	3%	-22%	nt	2.6µM*
CCCn1c(=O)c2sccc2n2c(CCCC(=O)N3CCN(c4ccccc4)CC3)nnc12	nt	17%	5%	nt	nt	nt
Cc1cc(N2CCN(c3ccccn3)CC2)n2c(nc3ccccc32)c1C#N	-18%	?	7%	-9%	4.7µM*	1%
Cc1ccccc1Nc1nc(-c2sc(NC(=O)c3cccc(Cl)c3)nc2C)cs1	-25%	-2%	11%	-1%	?	?
CSc1ccc(/C=C/c2cc(=O)c3ccccc3[nH]2)cc1	-36%	-5%	-1%	5%	1.9µM*	-6%
Cn1nc(C(=O)Nc2ccc3c(c2)OCCO3)c2ccccc2c1=O	-7%	8%	0%	1%	22%	28%
COc1ccc(/C(O)=C/C(=O)C(=O)Nc2c(C)n(C)n(-c3ccccc3)c2=O)cc1	111%	-3%	32%	-4%	26%	7.4µM*
SMILES	AmpC inh no detg	AmpC detergent	Sm TGR block	SARS PLpro yeast	Pf growth 48h	Pf growth 96h
O=[N+]([O-])c1cc(C(F)(F)F)cc([N+](=O)[O-])c1N1CCN(S(=O)(=O)c2ccccc2)CC1	-50%	-5%	-8%	11%	?	15µM*
COc1cccc(N2CC(NC(=O)c3ccc(S(=O)(=O)N4CCCC4)cc3)CC2=O)c1 (stereo unspecified)	nt	0%	19%	nt	nt	nt
O=C(O)c1ccccc1Nc1cccc(C(F)(F)F)c1	-37%	-13%	63%	-51%	-11%	2.4µM*!
COc1ccccc1N(Cc1ccccc1)S(=O)(=O)c1cccc(C(=O)O)c1	-19%	-5%	6%	8%	-3%	-21%
Cc1cccc(NC(=O)C[n+]2cccc(C)c2)c1	-15%	-8%	-11%	-4%	?	0.66µM*
O=C(CSc1nc(-c2ccccc2)cc(C(F)(F)F)n1)c1cccc([N+](=O)[O-])c1	-45%	-7%	-12%	-2%	-21%	?
CC(C(=O)NCC1CCCCC1)N1CCN(S(=O)(=O)c2cccs2)CC1 (stereo unspecified)	65%	-6%	-10%	0%	9.3µM*	?
COc1cc(/C=C/C(=O)O[C@H]2[C@H](O[C@@H]3O[C@@H](C)[C@H](O)[C@@H](O)[C@H]3O)[C@@H](O)[C@H](OCCc3ccc(O)c(OC)c3)O[C@@H]2CO)ccc1O	88%	nt	nt	7%	nt	nt
COc1ccc(C(=O)Nn2c(C)nc3ccccc3c2=O)c(OC)c1	-5%	-2%	0%	1%	22%	1.2µM*
COC(=O)/C=c1/sc2nc3ccccc3n2c1=O	-34%	45µM*	8%	1%	?	?
CCc1ccc(S(=O)(=O)NCc2csc(-c3cccnc3)n2)s1	-4%	15%	-2%	-50%	1%	0.74µM*
CCN(CC)C(=O)C1CC(=O)N(c2ccc(OC)cc2)C1c1ccc(OC)cc1 (stereo unspecified)	-1%	-10%	-15%	1%	?	nt

Screens as filed in PubChem.
